# Several values for one entry are separate records, joined by “and”; a condition that tells them apart may be missing. Equal values may be shown once. In all, about 270,000 compounds went through this assay and about 410 (0.15%) were called active. No stated cut-off is given here; in the data, active means activation above about 40%; inactive means the rest, inconclusive results apart. The full list was thinned out, with actives kept by preference. Some compounds were tested as several samples or in several runs, with calls that do not always agree.
# Tested on: Aedes aegypti neuropeptide Y-like receptor 7 (NPYLR7)
# Assay: agonists of mosquito NPYLR7 receptor, primary screen, cell-based, Aedes aegypti, calcium fluorescence, mosquito biting behavior (AID 1259423);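 further: 0% = vehicle and 100% = reference agonist at the receptor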
# Details: HEK293T NPYLR7/Galpha15, GCaMP6s calcium fluorescence, at 10 µM, stronger effect = higher value
# [1] = measured here: Max-Min RFU normalised activation
Compound,activation,activation [1]
Cc1ccc(Sc2ncccc2C(=O)N2CCN(c3nccc(-c4cccc(C(F)(F)F)c4)n3)CC2)cc1,14% (inactive),18.9%
CCOC(=O)C1CCN(C(=O)CC2CSc3nc4c(c(=O)n32)CCCC4)CC1 (configuration not stated),-0.315% (inactive),-2.68%
COc1ccc(C=C2SC(=S)NC2=O)cc1OC,1.47% (inactive),3.32%
CCN(CC)c1onc(-c2ccc(F)cc2)c1CN(CCOC)C(=O)Cc1ccccc1,15% (inactive),16.6%
COC(=O)Cn1cc(C=C(C#N)C(=O)NCCc2c[nH]c3ccccc23)c2ccccc21,1.04% (inactive),1.01%
COc1ccc2cc(C3CN(C(=O)c4ccc[nH]4)CCO3)ccc2c1 (configuration not stated),-5.79% (inactive),-7.4%
COc1cc2c(cc1O)[C@@H](Cc1ccc(O)cc1)[N+](C)(C)CC2,5.5% (inactive),-4.18%
COc1ccc(CC(=O)OCc2ccc(COC(=O)Cc3ccc(OC)c(OC)c3)cc2)cc1OC,-2.95% (inactive),-6.45%
O=c1oc2c(Cl)cc(Cl)cc2cc1-c1nnc(Nc2ccccc2F)s1,3.96% (inactive),1.58%
COc1ccc(Cl)c2sc(N(CCN(C)C)C(=O)c3cc(C)n(C)n3)nc12,1.87% (inactive),0.849%
O=C(NCC1CCCO1)c1cccc(Nc2c(Oc3cccc(Cl)c3)cnn(-c3ccccc3)c2=O)c1 (configuration not stated),0.00562% (inactive),12.8%
Clc1ccc(-c2noc3c2CN(CCn2cc(Cl)cn2)CC3)cc1,74.9% (active),54.3%
CN(Cc1ncc[nH]1)C1CCN(c2ccc3c(c2)OCO3)CC1,-10.3% (inactive),-10.5%
CC(=O)Oc1ccc(Cn2c(C)c(C(=O)NCc3ccc(C(C)C)cc3)sc2=O)cc1,-6.93% (inactive),-8.16%
Nc1ccc2c3c(cccc13)C(=O)NC2=O,147% (active),136%
COc1ccc(C(CC(=O)N(C)Cc2cnccn2)c2ccccc2)cc1 (configuration not stated),16% (inactive),4.14%
CCOc1ccc(N2CC(NC(=O)Nc3ncccc3C)CC2=O)cc1 (configuration not stated),2.56% (inactive),-0.89%
COc1cc(OC)c(OC)cc1/C=C1/SC(=S)NC1=O,-3.39% (inactive),-7.58%
CC(=O)c1ccc(C(=O)Nc2sc3c(c2-c2nc4ccccc4s2)CCN(C)C3)cc1,12.4% (inactive),11.3%
CC(C)CC(NC1CCN(C(=O)c2ccccc2)CC1)c1ncnn1C (configuration not stated),8.96% (inactive),6.07%
CCCc1nc(N2CCCN(c3ncccn3)CC2)c2cnn(C)c2n1,-2.57% (inactive),-6.77%

Compound,activation,activation [1]
Clc1cccc2ccc(CN3CCn4cncc4C3)nc12,133% (active),113%
Cc1ccc(C2(c3noc(CN(C)Cc4ccc5ccccc5n4)n3)CCCC2)cc1,32.2% (inactive) and 4.89% (inactive),24.1% and 13.2%
Cc1nn(C)cc1N1C(=O)c2cccc3c([N+](=O)[O-])ccc(c23)C1=O,-4.56% (inactive),-14.9%
COC(=O)C1Cc2ccccc2CN1Cc1cccc(C(=O)N(C)C)c1 (configuration not stated),1.77% (inactive),-13.5%
O=c1[nH]c(=O)n(Cc2cccc(OC(F)F)c2)cc1Cl,0.422% (inactive) and -19.6% (inactive),-0.254% and -21%
CCOC(C)c1noc(CNC2(c3noc(CC)n3)CCCC2)n1 (configuration not stated),3.73% (inactive),1.21%
CN(Cc1cc(-c2ccncc2)no1)Cc1cn[nH]c1-c1cccc(F)c1,1.92% (inactive),4.35%
Nc1c(Oc2ccccc2)cc(Nc2ccccc2)c2c1C(=O)c1ccccc1C2=O,-6.94% (inactive),-5.96%
Cc1nc(N)sc1C(=O)N/N=C1\CCn2cccc21,4.89% (inactive),3.57%
CC(C(=O)O)N1C(=O)/C(=C/c2ccccn2)SC1=S (configuration not stated),-2.67% (inactive),-6.6%
Cc1csc(N(C)C(=O)c2cc(N3CCNC3=O)ccc2F)n1,-7.45% (inactive),-7.61%
CCOc1cc(/C=C(\C#N)c2nc3ncc(Br)cc3[nH]2)ccc1O,90.2% (active),69.1%
O=C1OCCN1Cc1nc(CCc2ccccc2)nn1-c1ccccn1,-2.22% (inactive),-8.03%
CCN(CC)c1ccc2cc(-c3nnc(Nc4ccccc4F)s3)c(=O)oc2c1,-10.4% (inactive),-12.8%
CC1CCC(C(C)C)C(OCC(O)CN2CCN(CCO)CC2)C1 (configuration not stated),0.73% (inactive),22.3%
Fc1ccc(-c2cnc(NCCc3ccccn3)cn2)cc1Cl,-2.76% (inactive),-5.38%
COc1ccc(C(=O)C=Cc2cc(Br)c(O)c(OC)c2)cc1F,172% (active),160%
CCC(CO)[n+]1c(C)cc(C=C2Sc3ccccc3N2CC)cc1C (configuration not stated),56.5% (active),44.4%
O=C(O)c1[nH]ncc1CN1CCc2onc(-c3ccc(C(F)(F)F)cc3)c2C1,78.5% (active),41.2%
Cc1ccc(Cl)cc1NC(=O)CN1C(=O)c2ccc([N+](=O)[O-])cc2C1=O,-3.83% (inactive),-10.3%
O=C(c1ccco1)N(Cc1cccc(Cl)c1)CC1CC(c2ccccc2F)=NO1 (configuration not stated),-2.38% (inactive),16.5%

Compound,activation,activation [1]
Cc1nn(-c2ccc(F)cc2F)c(C)c1CCC(=O)N1Cc2cccc3cccc(c23)C1,4.97% (inactive),3.44%
Cc1ccc(F)c(-n2nnnc2CSCC(=O)NC(C)(C)C)c1,1.4% (inactive),3.68%
C=C(C)Cn1c(C2CC(=O)N(c3ccccc3CC)C2)nc2ccccc21 (configuration not stated),-1.84% (inactive),23.5%
O=C1CCCCCCCCCOCCCCCO1,1.79% (inactive),0.962%
CC1Cc2c(NC(=O)CSCc3ccccc3)nn(C)c2NC1=O (configuration not stated),3.06% (inactive),-2.58%
CCn1c(N2CCN(Cc3cccc4ccccc34)CC2)nc2c1c(=O)[nH]c(=O)n2C,1.95% (inactive),4.2%
CC(C(=O)O)N1C(=O)/C(=C/c2ccc(N(C)C)cc2)SC1=S (configuration not stated),64.5% (active),54.2%
CCCn1nccc1C(=O)Nc1cc2c(C)cc(=O)oc2cc1C,-4.21% (inactive),-5.15%
CCN1CCN(CC(O)COc2ccc(CN3CCc4ccccc4C3)cc2OC)CC1 (configuration not stated),3.88% (inactive),3.04%
Cc1c(NC(=O)C(C)(C)c2ccccc2)cccc1C(=O)N1CCOCC1,2.93% (inactive),1.78%
Cc1ccc(CCC(=O)N2CCOC3(CNCCOC3)C2)cc1C (configuration not stated),5.94% (inactive),6.1%
O=C1Nc2ccccc2C1=NN=C(C(=O)c1ccccc1)c1ccccc1,11.7% (inactive),10.9%
COc1ccc(C(=O)NNc2nc3c(C)c(C)ccc3s2)cc1,3.57% (inactive),-0.501%
Cc1c(CN2CCn3cncc3C2)c(=O)n(-c2ccccc2)n1C,20.8% (inactive),15.6%
N#C/C(=C/c1cn(-c2ccccc2)nc1-c1ccco1)c1nc2ccccc2c(=O)[nH]1,11.8% (inactive),10.5%
Cn1nc(C(=O)N2CCCC(COc3ccccc3F)C2)ccc1=O (configuration not stated),11.1% (inactive),4.67%
Cn1cc(NC(=O)Nc2cccc(N3CCCCCC3)c2)cn1,8.13% (inactive),3.07%
O=C(Nc1ccc(N2CCC(Cc3ccccc3)CC2)c(C(=O)NCc2ccc(F)cc2)c1)c1cccc([N+](=O)[O-])c1,-3.24% (inactive),7.02%
O=P1(Nc2cc(C(F)(F)F)ccc2Cl)C=C(c2ccccc2)OC(c2ccccc2)=C1,52.5% (active),88.3%
CC(C)CNC(=O)c1ccc2c(=O)n(Cc3ccccc3)c3nn(CC(N)=O)c(=O)n3c2c1,2.33% (inactive),-0.424%
Cc1cc(C)cc(C(O)C(F)(F)F)c1 (configuration not stated),4.04% (inactive) and 3.71% (inactive),3.27% and 11.4%

Compound,activation,activation [1]
CC1CCN(C(=O)C(C)Nc2ccc3c(c2)OCO3)CC1 (configuration not stated),3.12% (inactive),1.09%
O=C(NC1COC2(CCCCC2)C1)c1ccco1 (configuration not stated),-4.17% (inactive),-7.46%
COc1ccc(C(=O)NCCn2ncc3c(=O)n(Cc4cccc(C)c4)cnc32)cc1,-1.65% (inactive),-7.02%
O=C(NC1Cc2ccccc2C1)c1ccc(-c2cc(-c3cccc(C(F)(F)F)c3)n[nH]2)cc1,25.1% (inactive),16.8%
O=c1c2ccccc2sn1CN1CCN(c2ccc(C(F)(F)F)cn2)CC1,10.9% (inactive),3.72%
CCCN(C(=O)Cn1nc(C)c2ccccc2c1=O)[C@@H]1CCCC[C@H]1O,0.206% (inactive),-0.142%
COc1ccc(C(=O)Nc2cc(C(F)(F)F)ccc2Cl)cc1[N+](=O)[O-],1.83% (inactive),0.579%
Oc1ccc(-c2onc3ccc(Cl)cc23)cc1,112% (active),227%
COc1ccc(CCN2CCC(CN(C)C(=O)c3ccoc3)CC2)cc1,13.3% (inactive),6.16%
CC(C)c1ccc(C2CC(c3ccccc3)=Nc3ncnn32)cc1 (configuration not stated),4.24% (inactive),2.65%
Brc1ccc(Oc2nc(N3CCCC3)nc(N3CCCC3)n2)cc1,-2.87% (inactive),-5.23%
O=C(Nc1nc2c(s1)CCC2)c1cnn(Cc2ccccc2)c1,-0.747% (inactive),-2.1%
C(=C\c1nn2c(CN3CCCCC3)nnc2s1)/c1ccccc1,1.3% (inactive),0.534%
Cc1csc(=O)n1CCC(=O)OC(C)C(N)=O (configuration not stated),1.77% (inactive),0.428%
Cc1ccc(NC(=O)Cn2cnc3sc4c(c3c2=O)CCC4)c(F)c1,-14.9% (inactive),-15.4%
CC(Oc1ccccc1)C(=O)N[C@@H]1C(=O)N2[C@@H]1SC(C)(C)[C@@H]2C(=O)O (some centres not stated),-1.06% (inactive) and 61.5% (active),-1.47% and 49.3%
CC1=C(C(=O)Nc2ccccc2)C(c2ccc3c(c2)OCO3)NC(=S)N1 (configuration not stated),4.23% (inactive),8.09%
CCCCN(C)C(=O)c1cnn(-c2ccccc2)c1,0.0336% (inactive),-1.33%
